Out of some 360,000 compounds screened, about 2,300 (0.64%) were called active.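 The calls were made as follows: active = compounds giving at least 50% protection of heart cells from peroxide-induced death in the single-dose screen, raw or plate-pattern-corrected value; inactive = the rest.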 Many of the other results were omitted from the sample, so actives are more common in it than they were.
Assay: cardioprotection against H2O2-induced cell death, primary screen, uHTS, H9c2 cells, ATPLite luminescence (AID 588492);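 also: 0% = DMSO wells with peroxide and 100% = DMSO wells without peroxide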
Conditions: H9c2 cardiomyocytes, H2O2 injury protection, 2 h, at 20 µM, hits give high values

Row | Compound | protection from H2O2 cell death
1 | Nc1nonc1-n1nnc(C(=O)N/N=C/c2cc(Br)ccc2O)c1CSC1=NCCS1 | 56.9% (active)
2 | O=C(c1cccnc1)N1CCN(S(=O)(=O)c2cccs2)CC1 | 10.1% (inactive)
3 | CCOC(=O)CSc1nc(N2CCOCC2)c2c(c1C#N)CC(C(C)C)OC2 (configuration not stated) | -4% (inactive)
4 | COC(=O)c1ccc(CSc2ccc3nnc(-c4ccccc4)n3n2)o1 | 80.8% (active)
5 | COc1ccc(NC(=O)CN(C)C(=O)CC2CCCCC2)cc1 | 0.1% (inactive)
6 | O=C(COc1ccccc1)Nc1nonc1NC(=O)COc1ccccc1 | -3.9% (inactive)
7 | O=C(NCCc1ccc(Cl)cc1)c1cccc(N2CCCC2=O)c1 | -1.2% (inactive)
8 | COc1cc(N=Cc2c(O)[nH]c3ccccc23)cc(OC)c1OC | 69.8% (active)
9 | COc1cc(Br)cc(/C=N/c2ncn[nH]2)c1O | 88.7% (active)
10 | CCCC(=O)NC(Nc1ccccc1OC)C(Cl)(Cl)Cl (configuration not stated) | 3% (inactive)
11 | CCc1c(C)nc2ncnn2c1N1CCC(C(=O)NCc2ccc3c(c2)OCO3)CC1 | -1.5% (inactive)
12 | Cc1ccc(S(=O)(=O)N(C)C)cc1NC(=O)CN1c2cccc3cccc(c23)S1(=O)=O | 3.5% (inactive)
13 | COc1ccc(OC)c(C(O)c2ncc(-c3cccc(C(F)(F)F)c3)[nH]2)c1 (configuration not stated) | -12.4% (inactive)
14 | CCOC(=O)c1sc(NC(=O)C2CSC3(C)CCC(=O)N23)nc1C (configuration not stated) | 4% (inactive)
15 | COc1ccc(C(O)c2nc(-c3ccc4c(c3)OCO4)cs2)cc1 (configuration not stated) | -5.3% (inactive)
16 | N#CC1(NC(=O)COC(=O)Cc2n[nH]c(=O)c3ccccc23)CCCCC1 | 30.9% (inactive)
17 | CC(NC(=O)c1ccco1)C(=O)Nc1nc(-c2ccccn2)cs1 (configuration not stated) | 10.4% (inactive)
18 | COc1ccc2[nH]c(=O)c(CN(Cc3cccnc3)S(=O)(=O)c3ccccc3F)cc2c1 | 60.7% (active)
19 | CC(C)(C)OC(=O)C[C@@H]1C/C=C\C[C@@H](CC(=O)N[C@H](CO)Cc2ccccc2)C(=O)NC[C@@H](c2ccccc2)OC1=O | 51.6% (active)

Row | Compound | protection from H2O2 cell death
20 | Cc1cc(C)c2c(n1)sc1c(=O)n(-c3ccccc3)c(=O)[nH]c12 | 4.5% (inactive)
21 | CCCCN(CCCC)CCC(O)c1cc2c(Cl)cc(Cl)cc2c2cc(C(F)(F)F)ccc12 (configuration not stated) | -33.9% (inactive)
22 | CCOC(=O)C1CCN(S(=O)(=O)c2ccc3c(c2)N(C)C(=O)CC(=O)N3C)CC1 | -1.6% (inactive)
23 | Cc1ccc(NC(=O)Cn2cccc2C2=NC(c3ccccc3)CO2)c(C)c1 (configuration not stated) | -6.9% (inactive)
24 | CCOCCCNC(=O)C(NC(=O)c1ccc(=O)[nH]c1)c1ccc(Cl)cc1 (configuration not stated) | -7.9% (inactive)
25 | Cc1c(C(=O)O)nnn1-c1nonc1N | 3.3% (inactive)
26 | CCN(CC(=O)NC(=O)NCc1ccccc1)Cc1nc2ccccc2c(=O)[nH]1 | 7.1% (inactive)
27 | COc1ccc(C(C)(O)c2nc(-c3ccc(C)c(C)c3)cs2)cc1 (configuration not stated) | -13.4% (inactive)
28 | COc1cccc(-c2nnc(NC(=O)c3ccc(S(=O)(=O)N(CC(C)C)CC(C)C)cc3)o2)c1 | 56.4% (active)
29 | COc1ccccc1C(=O)NC(CCSC)C(=O)NNC(=O)c1ccccc1C (configuration not stated) | 4.9% (inactive)
30 | Cc1ccc2nc3c(cc(C(=O)NCCc4ccccc4)c(=N)n3CC3CCCO3)c(=O)n2c1 (configuration not stated) | 5.6% (inactive)
31 | CCOC(=O)c1[nH]cnc1C(=O)NC1CCCCC1 | 5.2% (inactive)
32 | Cc1ccc(S(=O)(=O)Oc2ccc(/C=N/NC(=O)c3ccncc3)cc2)cc1 | 2.7% (inactive)
33 | COc1cc(C(C)=O)ccc1OC(C)C(=O)Nc1ccc(S(=O)(=O)N2CCCC2)cc1 (configuration not stated) | 4.6% (inactive)
34 | O=C(CNS(=O)(=O)c1ccc2c(c1)OCCCO2)N1CCN(c2ccc(F)cc2)CC1 | -3.7% (inactive)
35 | O=C(CSc1cccc2cccnc12)N/N=C/c1cccnc1 | -2.6% (inactive)
36 | Cc1ccc(Cl)cc1NC(=O)C1CCCN(c2cnccn2)C1 (configuration not stated) | 1.6% (inactive)
37 | COc1ccc(C(=O)COC(=O)c2ccc([N+](=O)[O-])s2)cc1OC | 61.6% (active)
38 | COC(=O)[C@@H]1CCCN1C(=O)c1cc(COc2cccc3cccnc23)on1 | 11.6% (inactive)

Row | Compound | protection from H2O2 cell death
39 | CC(=O)Nc1cccc(-c2cc(NC(C)=O)c3ncc(-c4ccccc4)n3c2)c1 | 57.6% (active)
40 | CC(C)(C)c1ccc(NC(=O)COC(=O)CCc2nc3ccccc3c(=O)[nH]2)cc1 | 36.5% (inactive)
41 | Cc1cc(C)c(CN2CCN(C(=O)Cn3ccc(NC(=O)OCc4ccccc4)nc3=O)CC2)c(C)c1 | -25% (inactive)
42 | CCc1cc(=O)oc2cc(OCC(=O)N3CCCc4ccccc43)ccc12 | 22.6% (inactive)
43 | COC(=O)c1noc(C)c1-c1ccnn1C(=O)c1ccc(Cl)cc1 | 3.5% (inactive)
44 | S=c1[nH]c2ccccc2c2ccccc12 | 50.1% (active)
45 | Cc1cc(C(=O)OCC(=O)NCc2ccco2)c(C)n1-c1ccccc1 | -1.9% (inactive)
46 | O=C(CSCc1c(Cl)cccc1Cl)NN1C(=O)c2ccccc2C1=O | 5.5% (inactive)
47 | Cn1c2c(c(=O)n(C)c1=O)C1c3ccccc3OCC1C(C)(C)O2 (configuration not stated) | 11% (inactive)
48 | Cc1cc(C)c(-c2csc(NC(=O)CCCc3nc4ccccc4c(=O)[nH]3)n2)c(C)c1 | -4.2% (inactive)
49 | NC(c1ccccc1)c1csc(NC(=O)Nc2cccc(C(F)(F)F)c2)n1 (configuration not stated) | -10.6% (inactive)
50 | O=C(N/N=C/c1cc([N+](=O)[O-])ccc1O)/C(=C\c1cccs1)NC(=O)c1ccccc1 | 54.9% (active)
51 | N#Cc1ccccc1NC(=O)c1cccc(COc2ccc(Cl)cc2Cl)c1 | -3.6% (inactive)
52 | Cc1c(C)n2c(SCC(=O)NC3CCCC3)nnc2[nH]c1=O | 1.3% (inactive)
53 | Cc1ccc([N+](=O)[O-])c(OCCCNCC(C)O)c1 (configuration not stated) | 0.6% (inactive)
54 | Cc1ccc2cc(/C=N/NC(=O)[C@@H]3CCCN3)c(Cl)nc2c1 | 14% (inactive)
55 | CCN(CC)CCNc1ccc(Cl)cc1[N+](=O)[O-] | 9.1% (inactive)
56 | COc1cc(/C=N/NC(=O)c2ccccc2)ccc1OS(=O)(=O)c1ccccc1 | 81.8% (active)
57 | [O-][n+]1ccc(OCc2ccccc2)cc1 | -5.2% (inactive)

From PubChem BioAssay AID588492 (Sanford-Burnham Center for Chemical Genomics, 2011)
